# BCR signal inh = inhibitors of chronic active B-cell receptor signaling; ABC-DLBCL IkBa-CBG/CBR reporter, luminescence ratio, 4 h; Potency, µM (top dose mostly 46.1 µM), without a hit: at the top dose activity change, negative = inhibition, actives largely listed as inhibitors; 0.05% of 340,000 active; active = well fitted inhibition curve with a large enough effect in the signal ratio, with a control signal flat, not every such curve was filed as active; inconclusive = small, poorly fitted or top-dose-only effect, or effect the other way, or a change in a side signal; the % refers to the signal ratio;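 note: potency is the fitted concentration of half-maximal effect; plate controls were basal doxycycline-induced cells for no effect and cells given 10 µM MG132 for full effect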
#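 TMD8 ABC-DLBCL cells carrying doxycycline-inducible green luciferase fused to IkappaBalpha plus unfused red luciferase were exposed to compounds (up to 46 uM) for 4 hrs at 37C. Activity came from the overlap-corrected green/red luminescence ratio.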
# DT40 TDP1 no CPT = qHTS for Inhibitors of human tyrosyl-DNA phosphodiesterase 1 (TDP1): qHTS in cells in absence of CPT; DT40 Tdp1-/- hTDP1 cells, no CPT, ATP luminescence, 48 h; Potency, µM (series often up to 46.2 µM), inactives show at the highest dose activity change, negative = growth inhibition, hits mostly inhibitors; 15% of 420,000 active; AID 686978, 2013; note: potency is the fitted concentration of half-maximal effect; % is set by controls: 0 for no effect and ±100 for the full control effect; nearly all actives have a fitted effect of over 55% in size
#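 Chicken DT40 Tdp1-/- cells complemented with human TDP1, screened without camptothecin (DMSO vehicle only), 400 cells/well. Compounds pin-transferred, cells incubated at 37 °C for at least 48 hr. Growth read as ATP-dependent luminescence (CellTiter-Glo, 30 min at RT).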
# DT40 TDP1 CPT = DT40-hTDP1 cell growth loss with CPT. chicken DT40 Tdp1-/-;hTDP1 cells + 20 nM CPT, ATP luminescence, 48 h. Potency, µM (top dose mostly 46.2 µM), for inactives: at the top dose activity change, negative = growth inhibition, usual class: inhibitors. 12% of 420,000 active; note: potency is the fitted concentration of half-maximal effect; % is set by controls: 0 for no effect and ±100 for the full control effect; nearly all actives have a fitted effect of over 55% in size
#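 Chicken DT40 Tdp1-/- cells complemented with human TDP1, 400 cells/well, exposed to compounds plus 20 nM camptothecin for at least 48 h at 37 C; viability read as ATP content by CellTiter-Glo luminescence.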
# IL-1B inflam inh = inhibitors of inflammasome signaling (IL-1 beta secretion); THP-1 LPS/ATP IL-1B secretion, AlphaLISA, 16 h; active compounds read low; AID 743279; activity change, % at 57.5 µM; 4.7% of 360,000 active; in the data active = activity change below about -50%; inconclusive = mostly about -30% to -49%; note: % is set by controls: 0 for no effect and ±100 for the full control effect
#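 THP-1 cells pretreated 1 hr with compounds (up to 57.5 uM final), then stimulated with LPS (250 ng/mL final) plus ATP (1.25 mM final); secreted IL-1B measured by AlphaLISA after 16 hr, decreased signal indicating inhibition.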
# SW480 rereplic = DNA re-replication induction in SW480 cells; SW480 DNA re-replication, Hoechst DNA content imaging, 48 h; Potency, µM (doses to about 46.1 µM), for inactives: top-dose re-replication activation, hits mostly activators; 1.8% of 340,000 active; AID 624297; note: potency is the fitted concentration of half-maximal effect; % of control where 0% means no effect; nearly all actives have a fitted effect of over 55% in size
#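 Quantitative HTS format with DMSO vehicle controls; 48 hr drug incubation at 37 C, then 40 min Hoechst staining and scanning imager measurement at 405 nm excitation.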
# MCF10A rereplic = inducers of DNA re-replication in MCF 10A breast cells; MCF 10A DNA re-replication, Hoechst nuclear intensity, 48 h; Potency, µM (series often up to 46.1 µM), inactives show at the top dose activity, positive = re-replication, most hits filed as activators; 2.9% of 350,000 active; note: potency is the fitted concentration of half-maximal effect; % of control where 0% means no effect; nearly all actives have a fitted effect of over 50% in size
# * hit, by the source's call; ? = inconclusive; . = not tested or not shown; [ ] = dose if it differs, or a comment. A selection: hits, their analogues and other compounds. The true share with any hit is near 19%. Unless noted, calls come from the whole dose curve; as a rule, active = well fitted curve in the direction sought with a large enough effect; inconclusive = small, poorly fitted or top-dose-only effect, or another doubt; inactive = no such curve, though single readings can be large; an effect the other way counts as inactive or inconclusive.
SMILES,BCR signal inh,DT40 TDP1 no CPT,DT40 TDP1 CPT,IL-1B inflam inh,SW480 rereplic,MCF10A rereplic
Cc1nc2ccc(S(=O)(=O)NC(C(=O)NCc3ccc(Cl)cc3)C(C)C)cc2s1 (stereo not given),.,-4%,6%,.,.,.
CCOC(=O)c1cnc(SC)nc1Nc1cccc(F)c1,-1%,-8%,-20%,43,1%,-3%
Cc1ccc(CNc2ccc([N+](=O)[O-])cc2C(N)=O)cc1,?,-21%,-24%,7,-24%,?
Cc1cccc(-n2cc(-c3ccccc3)c3c(NC(C)C)ncnc32)c1,?,23µM*,21µM*,.,.,.
O=C1c2cccc3c2[C@@H](CCC3)CN1[C@@H]1CN2CCC1CC2,.,.,.,.,14%,12%
Cc1ccccc1CSc1nnc2[nH]c(=O)cc(-c3ccccc3)n12,16%,-3%,8%,.,.,.
Oc1ccc(Nc2nc(-c3ccccc3O)nc3ccccc23)cc1,?,?,?,-65*,?,?
CN(CCC#N)C(=O)COC(=O)c1ccccc1C(=O)c1ccc(Cl)c([N+](=O)[O-])c1,?,?,16µM*,-106*,23%,9.2µM*
CCc1ccc2occ(CC(=O)Nc3ccccc3C(F)(F)F)c2c1,.,-21%,-14%,.,.,.
CC(C)(CO)NC(=S)NCc1ccco1,2%,-3%,3%,-5,3%,0%
Cc1cc(=O)oc2cc(OCC(=O)N3CCC(C(N)=O)CC3)ccc12,14%,2%,11%,-3,-3%,-5%
COc1ccc(OC)c(C(c2nnnn2C2CCCC2)N2CCN(c3ccccc3)CC2)c1 (stereo not given),3%,21µM*,?,-17,12%,2%
Cc1nc(-c2ccccc2)sc1-c1ccc(SCC(=O)Nc2ccccc2)nn1,.,23µM*,?,.,.,.
COc1cccc(C(=O)OC(C)C(=O)NCC2CCCCC2)c1 (stereo not given),-3%,-1%,10%,30,-10%,0%
Cc1ccc2oc3c(c(=O)c2c1)C(c1ccc(O)cc1)N(c1nc(C)c(C)s1)C3=O (stereo not given),.,-8%,-5%,.,.,.
COc1ccc(CNC(=O)c2ccc(N3CCC4(CC3)CC(c3ccc(Cl)cc3)=NO4)c([N+](=O)[O-])c2)cc1,.,0.92µM*,?,-10,?,2%
CC(C)=CCCC(C)=CCN1C(=O)CN(C)C1=O,.,?,?,54,.,.
CC(=O)c1cc(O)c2ccccc2c1O,?,4.6µM*,15µM*,-5,-14%,?
O=C(Nc1ccc2nc(SCC(=O)N3CCOCC3)sc2c1)c1cccc(Br)c1,.,8.2µM*,13µM*,.,.,.
O=C(COC(=O)C1CC2CCCC(C1)C2=O)NNC(=O)c1ccccc1F (stereo not given),-9%,1%,-1%,1,-3%,0%
COc1ccc2cc(C(=O)NCc3ccccc3CN3CCCC3)ccc2c1,-4%,?,?,-68*,64%,33%
CCOC(=O)CNS(=O)(=O)c1ccc2c3c(cccc13)C(=O)N2CC,-16%,1%,3%,-86*,15%,20%
CN(c1cccc(NC(=O)c2ccc(N(C)S(=O)(=O)c3ccccc3)cc2)c1)S(C)(=O)=O,?,?,21µM*,-12,17%,?

# High-throughput results: PubChem, National Center for Advancing Translational Sciences (NCATS)
